In PubChem BioAssay (NCATS):
Results filed as inconclusive are left out. The source made the active and inactive calls. Unless noted, calls follow the shape of the dose curve; as a rule, active = well fitted curve in the direction sought with a large enough effect; inconclusive = small, poorly fitted or top-dose-only effect, or another doubt; inactive = no such curve, though single readings can be large; an effect the other way counts as inactive or inconclusive.

Columns and labels:
[1] = target: Lysosomal acid glucosylceramidase (Homo sapiens) (UniProt P04062); test: Glucocerebrosidase-p2 (AID 348; in the data active = potency below about 10 µM; also: potency is read from the fitted curve at half-maximal effect); conditions: purified GBA, blue fluorogenic substrate, 40 min
Lysosomal acid glucosylceramidase (Homo sapiens), sequence (P04062 whole entry, looked up): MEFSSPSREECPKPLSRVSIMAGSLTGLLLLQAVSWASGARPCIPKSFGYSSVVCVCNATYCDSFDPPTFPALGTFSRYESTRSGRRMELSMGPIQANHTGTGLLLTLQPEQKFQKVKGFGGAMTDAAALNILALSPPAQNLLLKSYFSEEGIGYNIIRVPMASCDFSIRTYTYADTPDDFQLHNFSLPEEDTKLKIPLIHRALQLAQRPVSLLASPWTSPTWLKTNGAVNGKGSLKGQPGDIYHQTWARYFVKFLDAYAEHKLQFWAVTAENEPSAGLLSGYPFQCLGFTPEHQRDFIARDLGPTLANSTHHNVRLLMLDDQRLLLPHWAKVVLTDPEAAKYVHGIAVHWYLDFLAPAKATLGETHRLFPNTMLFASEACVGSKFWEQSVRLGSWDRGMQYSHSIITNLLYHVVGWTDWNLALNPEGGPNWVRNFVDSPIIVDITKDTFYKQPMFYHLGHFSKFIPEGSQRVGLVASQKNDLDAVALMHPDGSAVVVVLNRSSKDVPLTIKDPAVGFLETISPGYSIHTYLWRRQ
In short: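 Normal human glucocerebrosidase (0.2 nM) with blue fluorogenic substrate (80 uM final) in citrate/phosphate pH 5.9 with 10mM sodium taurocholate, 0.01% tween-20; 40 min RT, NaOH/glycine stop; fluorescence Ex 365/Em 440; AC50 from a titration from 0.6 nM upwards.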

[2] = AP1 Signaling Pathway (AID 357; active = well fitted curve in either direction with a large enough effect, not every such curve was filed as active;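 also: ME-180 reporter cells stimulated with EGF at its EC50 level; % is scaled to controls: 0 for no effect and ±100 for the full control effect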); conditions: ME-180 AP-1-bla reporter, EGF-induced, beta-lactamase ratio, 5 h; at 7.69 µM (top of the series) unless noted
In short: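 Beta-lactamase reporter under AP-1 response element, ME-180 background. Stimulus: EC50 EGF. Compound exposure 5 h, 37 °C. Detection: CCF4, 2.5 h RT, 460/530 nm. Values: AC50 from titration.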

[3] = NFAT Signaling Pathway (AID 444; active = well fitted curve in either direction with a large enough effect, not every such curve was filed as active;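 also: carbachol stimulus at about its EC50 of 1 µM final; % is scaled to controls: 0 for no effect and ±100 for the full control effect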); conditions: Jurkat NFAT-bla M1, carbachol, beta-lactamase ratio, 5 h; at 7.69 µM (top of the series) unless noted
In short: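 Read-out: CCF4 FRET ratio (460 nm/530 nm) after 1 h RT dye loading, used for %activity and AC50 from titration series. Cells: Jurkat NFAT-β-lactamase/M1 line, treated with compound plus 1 uM carbachol for 5 h, 37 °C.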

[4] = Stat Signaling Pathway (AID 446; active = well fitted curve in either direction with a large enough effect, not every such curve was filed as active;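 also: ME-180 cervical cancer cells given 40 pM IL-6 alongside compound; SIE-controlled beta-lactamase reporter measured as 460/530 nm FRET emission ratio; % is scaled to controls: 0 for no effect and ±100 for the full control effect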); conditions: ME-180 SIE beta-lactamase reporter, IL-6 stimulated, 5 h; at 7.69 µM (top of the series) unless noted
In short: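 Overnight-plated ME-180 cells bearing a STAT Inducible Element beta-lactamase reporter; 5 h co-exposure to compound and 40 pM IL-6; values normalized to 300 pM IL-6 and 125 nM JAK inhibitor controls.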

[5] = target: Glucocorticoid receptor (Homo sapiens) (UniProt P04150); test: GR-GFP Redistribution (AID 450;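 active = compounds whose dose series gives a full or clear partial fitted curve of increased nuclear translocation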; also: potency is read from the fitted curve at half-maximal effect); conditions: U2OS GR-GFP nuclear translocation, laser cytometry, 2 h
Glucocorticoid receptor (Homo sapiens), sequence (P04150 whole entry, looked up, the tested form may be a part): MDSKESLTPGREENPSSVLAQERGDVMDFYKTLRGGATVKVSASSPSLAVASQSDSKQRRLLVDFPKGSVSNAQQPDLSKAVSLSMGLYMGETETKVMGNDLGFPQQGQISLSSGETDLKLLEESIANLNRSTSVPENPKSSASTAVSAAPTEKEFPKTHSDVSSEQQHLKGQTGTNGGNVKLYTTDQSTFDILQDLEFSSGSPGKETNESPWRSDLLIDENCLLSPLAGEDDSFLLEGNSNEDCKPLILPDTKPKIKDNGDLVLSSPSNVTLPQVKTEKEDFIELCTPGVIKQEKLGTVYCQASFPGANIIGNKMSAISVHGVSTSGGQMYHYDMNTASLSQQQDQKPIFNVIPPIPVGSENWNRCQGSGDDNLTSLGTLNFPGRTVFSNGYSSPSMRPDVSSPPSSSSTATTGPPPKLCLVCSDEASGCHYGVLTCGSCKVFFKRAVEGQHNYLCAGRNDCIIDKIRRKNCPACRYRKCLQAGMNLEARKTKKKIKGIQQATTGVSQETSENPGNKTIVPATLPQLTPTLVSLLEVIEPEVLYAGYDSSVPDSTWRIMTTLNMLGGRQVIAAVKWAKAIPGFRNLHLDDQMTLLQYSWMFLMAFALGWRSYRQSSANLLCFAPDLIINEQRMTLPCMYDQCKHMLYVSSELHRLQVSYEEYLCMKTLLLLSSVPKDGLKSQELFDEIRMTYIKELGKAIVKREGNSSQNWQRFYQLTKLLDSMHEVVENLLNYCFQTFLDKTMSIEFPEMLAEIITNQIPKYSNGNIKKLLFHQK

[6] = target: Glucocorticoid receptor (Homo sapiens) (UniProt P04150); test: GR-EFC Redistribution (AID 451; calls by dose curve; also: potency is read from the fitted curve at half-maximal effect); conditions: CHO-K1 GR-EFC translocation, beta-gal luminescence, 2 h
In short: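 Translocation of GR-ED fusion to nuclear EA restores b-gal, read by luminescence after 1 h room-temperature detection. Engineered CHO-K1 biosensor cells, 1,000/well, exposed 2 h at 37 C to titrations up to 46 uM final.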

[7] = target: Mitogen-activated protein kinase 10 (Mus musculus) (UniProt Q61831); test: JNK3 AlphaScreen Assay (AID 530; active = well fitted curve in either direction with a large enough effect, not every such curve was filed as active;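 also: kinase came from lysate of stimulated human HepG2 cells; signal reports phosphorylation of biotinylated GST-cJun 1-79 at Ser73 with 10 µM ATP; % is scaled to controls: 0 for no effect and ±100 for the full control effect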); conditions: JNK3 lysate, c-Jun phosphorylation; series mostly up to 57.1 µM
In short: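 qHTS titrations with 15 min compound pre-incubation before adding ATP (10 uM final). Read-out: AlphaScreen of Ser73-phosphorylated biotin-GST-cJun using HepG2 lysate JNK3 activated by IL-1β and TNFα.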

[8] = target: 3',5'-cyclic-AMP phosphodiesterase 4B (Homo sapiens) (UniProt Q07343); test: qHTS Assay for Inhibitors of PDE-IV (AID 607; active = well fitted activation curve with a large enough effect in the main read-out, with a control signal flat, not every such curve was filed as active; also: % of control where 0% means no effect); conditions: HEK293 ACTOne CNG channel cells, membrane potential fluorescence; series mostly up to 22.9 µM
3',5'-cyclic-AMP phosphodiesterase 4B (Homo sapiens), sequence (Q07343 whole entry, looked up): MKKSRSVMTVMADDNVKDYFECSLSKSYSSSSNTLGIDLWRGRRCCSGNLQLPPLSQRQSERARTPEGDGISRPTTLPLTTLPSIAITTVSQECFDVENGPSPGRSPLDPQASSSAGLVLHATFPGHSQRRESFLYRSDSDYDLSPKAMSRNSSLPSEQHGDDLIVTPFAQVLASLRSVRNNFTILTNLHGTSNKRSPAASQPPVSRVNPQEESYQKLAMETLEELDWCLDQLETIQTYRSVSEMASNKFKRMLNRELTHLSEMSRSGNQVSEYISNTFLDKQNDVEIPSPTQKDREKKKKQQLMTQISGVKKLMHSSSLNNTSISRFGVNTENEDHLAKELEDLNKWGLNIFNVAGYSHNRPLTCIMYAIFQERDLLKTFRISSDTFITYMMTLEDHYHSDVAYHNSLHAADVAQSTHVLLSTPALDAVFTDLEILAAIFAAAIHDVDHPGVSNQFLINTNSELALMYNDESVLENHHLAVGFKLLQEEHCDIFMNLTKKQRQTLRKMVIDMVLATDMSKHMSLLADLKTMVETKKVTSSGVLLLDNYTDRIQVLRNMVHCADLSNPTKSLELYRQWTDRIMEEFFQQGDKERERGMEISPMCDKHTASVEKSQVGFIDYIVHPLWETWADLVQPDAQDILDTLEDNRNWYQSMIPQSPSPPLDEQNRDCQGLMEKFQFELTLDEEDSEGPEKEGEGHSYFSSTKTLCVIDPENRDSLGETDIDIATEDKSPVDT
In short: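 Live HEK293 cells with a modified cyclic nucleotide-gated (CNG) channel report intracellular cAMP via membrane-potential dye fluorescence (ex 535/em 590 nm). Endogenous PDE-IV was targeted. Compounds were tested at up to 22.9 uM final; RO 20-1724 100 uM served as control.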

[9] = qHTS Assay for Lipid Storage Modulators (AID 1519; calls by dose curve); conditions: Drosophila S3 cells, BODIPY lipid droplet/cell ratio, laser cytometry, cells loaded with oleic acid; for activity change, negative = inhibition: at 57.5 µM (top of the series)
In short: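 Cells seeded at 5,000 per well were treated with compounds over a concentration series and loaded with oleic acid (400 uM, as added). Lipid droplet fluorescence (488 nm excitation, 500-530 nm channel) was read by laser-scanning cytometry and normalized to 20 uM Triacsin C.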

[10] = target: Dual specificity protein kinase CLK4 (Homo sapiens) (UniProt Q9HAZ1); test: qHTS Assay for Inhibitors of CDC-like Kinase 4 (ADP-FP Assay) (AID 1795); conditions: Transcreener ADP fluorescence polarization; series mostly up to 50 µM;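 also: recombinant human CLK4 phosphorylating RS repeat peptide at 1 µM ATP; % is scaled to controls: 0 for no effect and ±100 for the full control effect; nearly all actives have a fitted effect of over 60% in size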
Dual specificity protein kinase CLK4 (Homo sapiens), sequence (Q9HAZ1 whole entry, looked up): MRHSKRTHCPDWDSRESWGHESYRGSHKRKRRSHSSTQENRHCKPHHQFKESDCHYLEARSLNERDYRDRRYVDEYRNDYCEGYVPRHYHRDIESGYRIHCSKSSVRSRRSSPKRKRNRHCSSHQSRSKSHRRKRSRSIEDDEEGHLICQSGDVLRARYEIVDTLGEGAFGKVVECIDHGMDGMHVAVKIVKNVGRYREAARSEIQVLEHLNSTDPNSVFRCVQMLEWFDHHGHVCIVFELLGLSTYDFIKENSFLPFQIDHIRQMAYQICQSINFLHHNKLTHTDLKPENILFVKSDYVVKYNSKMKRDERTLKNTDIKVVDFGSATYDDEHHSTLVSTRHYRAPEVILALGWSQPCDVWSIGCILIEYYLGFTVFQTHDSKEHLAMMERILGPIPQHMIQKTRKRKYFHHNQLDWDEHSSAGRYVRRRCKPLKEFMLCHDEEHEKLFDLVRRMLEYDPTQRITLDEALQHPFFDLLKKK
In short: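 Recombinant Clk4 (6.25 nM) phosphorylated 100 uM RS repeat peptide with 1 uM ATP in 25 mM Tris pH 7.5, 10 mM MgCl2, 0.5 mM EGTA, 2.5 mM DTT, 0.01% Triton X-100 for 1 h. ADP was detected by Transcreener ADP2 competitive fluorescence polarization after 30 min at room temperature.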

[11] = target: Ubiquitin carboxyl-terminal hydrolase 1 (Homo sapiens) (UniProt O94782); test: Inhibitors of USP1/UAF1: Pilot qHTS (AID 504865); conditions: purified USP1/UAF1, Ub-rhodamine cleavage fluorescence; series mostly up to 54.9 µM; also: nearly all actives have a fitted effect of over 35% in size; also: potency is read from the fitted curve at half-maximal effect
Ubiquitin carboxyl-terminal hydrolase 1 (Homo sapiens), sequence (O94782 whole entry, looked up): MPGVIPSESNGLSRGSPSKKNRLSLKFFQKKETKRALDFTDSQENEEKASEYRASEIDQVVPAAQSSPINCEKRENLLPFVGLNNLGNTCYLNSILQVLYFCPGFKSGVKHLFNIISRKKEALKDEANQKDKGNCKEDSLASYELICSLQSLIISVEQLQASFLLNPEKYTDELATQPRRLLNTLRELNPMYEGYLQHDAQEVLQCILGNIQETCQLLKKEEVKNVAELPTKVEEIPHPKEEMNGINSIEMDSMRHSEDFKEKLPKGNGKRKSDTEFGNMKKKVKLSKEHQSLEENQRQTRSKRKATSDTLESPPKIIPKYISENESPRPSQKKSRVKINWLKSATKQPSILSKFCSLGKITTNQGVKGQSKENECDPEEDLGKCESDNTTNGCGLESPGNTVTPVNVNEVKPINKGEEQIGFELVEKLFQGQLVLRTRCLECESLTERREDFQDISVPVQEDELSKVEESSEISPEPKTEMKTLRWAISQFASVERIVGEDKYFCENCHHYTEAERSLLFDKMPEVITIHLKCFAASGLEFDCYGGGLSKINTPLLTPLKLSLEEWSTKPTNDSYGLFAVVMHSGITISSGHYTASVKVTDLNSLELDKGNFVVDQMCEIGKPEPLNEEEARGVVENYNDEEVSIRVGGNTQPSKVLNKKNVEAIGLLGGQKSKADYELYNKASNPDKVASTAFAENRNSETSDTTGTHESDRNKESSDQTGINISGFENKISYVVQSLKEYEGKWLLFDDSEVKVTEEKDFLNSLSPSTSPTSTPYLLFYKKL
In short: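 USP1/UAF1 complex at 1 nM preincubated 15 min at room temperature with compound, then Ub-Rho substrate added at 150 nM final. Fluorescence (480/540 nm) read kinetically in 50 mM HEPES pH 7.8, 0.5 mM EDTA, 1 mM TCEP, 0.1 mg/ml BSA, 0.01% Tween-20.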

[12] = Primary qHTS for small molecule stabilizers of the endoplasmic reticulum resident proteome: Secreted ER Calcium Modulated Protein (SERCaMP) assay (AID 1508630); conditions: SH-SY5Y GLuc-SERCaMP (Gaussia luciferase released on ER calcium loss) secretion, thapsigargin, luminescence; series mostly up to 38.4 µM; also: % is scaled to controls: 0 for no effect and ±100 for the full control effect
In short: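 The SH-SY5Y reporter protocol was run at 3 concentrations up to 38.3 uM (primary) or 11 concentrations (follow-up): 16 h compound, 100 nM thapsigargin for 4 h, then extracellular luciferase luminescence.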

[13] = target: Cytochrome P450 1A2 (Homo sapiens) (UniProt P05177); test: p450-cyp1a2 (AID 410; calls by dose curve; also: potency is read from the fitted curve at half-maximal effect); conditions: recombinant CYP1A2, luciferin-ME demethylation, luminescence; series mostly up to 57 µM
Cytochrome P450 1A2 (Homo sapiens), sequence (P05177 whole entry, looked up): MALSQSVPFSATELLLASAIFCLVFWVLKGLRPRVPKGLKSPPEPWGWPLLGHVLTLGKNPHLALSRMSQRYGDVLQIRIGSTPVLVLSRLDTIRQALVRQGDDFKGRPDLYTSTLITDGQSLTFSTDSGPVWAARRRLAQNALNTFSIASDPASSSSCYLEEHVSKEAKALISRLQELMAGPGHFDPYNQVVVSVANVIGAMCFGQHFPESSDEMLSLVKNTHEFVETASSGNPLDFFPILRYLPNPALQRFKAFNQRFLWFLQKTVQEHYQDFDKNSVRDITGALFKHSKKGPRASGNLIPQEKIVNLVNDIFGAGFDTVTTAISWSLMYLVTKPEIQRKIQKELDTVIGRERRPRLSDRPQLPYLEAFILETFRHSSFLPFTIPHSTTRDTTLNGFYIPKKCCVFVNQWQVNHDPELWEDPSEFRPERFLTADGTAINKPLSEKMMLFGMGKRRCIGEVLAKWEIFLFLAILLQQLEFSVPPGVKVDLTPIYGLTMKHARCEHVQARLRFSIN
In short: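 O-Demethylation of luciferin 6' methyl ether by human CYP1A2 is monitored as luciferase luminescence. Substrate sits at Km (100uM); enzyme is 20nM. Values are scaled to 57 uM furafylline as maximal inhibition.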

[14] = target: Cytochrome P450 3A4 (Homo sapiens) (UniProt P08684); test: qHTS Assay for Inhibitors and Substrates of Cytochrome P450 3A4 (AID 884); conditions: recombinant CYP3A4, Luciferin-PPXE luminescence; series mostly up to 57.1 µM; also: potency is read from the fitted curve at half-maximal effect; nearly all actives have a fitted effect of over 50% in size
Cytochrome P450 3A4 (Homo sapiens), sequence (P08684 whole entry, looked up): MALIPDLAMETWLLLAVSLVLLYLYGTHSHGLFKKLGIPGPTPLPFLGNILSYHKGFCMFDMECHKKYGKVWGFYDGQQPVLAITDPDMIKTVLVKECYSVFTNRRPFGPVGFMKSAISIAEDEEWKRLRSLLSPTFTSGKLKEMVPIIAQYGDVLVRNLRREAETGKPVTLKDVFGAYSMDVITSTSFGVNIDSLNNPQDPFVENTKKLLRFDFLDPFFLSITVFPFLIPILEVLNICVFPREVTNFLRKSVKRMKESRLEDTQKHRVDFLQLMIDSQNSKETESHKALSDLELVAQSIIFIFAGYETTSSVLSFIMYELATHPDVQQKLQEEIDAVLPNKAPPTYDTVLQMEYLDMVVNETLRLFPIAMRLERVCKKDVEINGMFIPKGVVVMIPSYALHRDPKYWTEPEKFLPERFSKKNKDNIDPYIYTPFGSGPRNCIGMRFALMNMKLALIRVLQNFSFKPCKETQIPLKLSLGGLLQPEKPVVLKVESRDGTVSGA
In short: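 Luminescent readout of luciferin produced by CYP3A4 (20 nM) dealkylation of Luciferin-PPXE, 25 uM (its KM). NADPH-driven reaction ran 60 min at RT after 10 min compound preincubation; data scaled to 57 uM ketoconazole as 100% inhibition.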

[15] = target: Cytochrome P450 3A4 (Homo sapiens) (UniProt P08684); test: qHTS Assay for Activators of Cytochrome P450 3A4 (AID 885); conditions: recombinant CYP3A4, Luciferin-PPXE luminescence, 60 min; series mostly up to 57.1 µM; also: nearly all actives have a fitted effect of over 65% in size
In short: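 Using 20nM recombinant human CYP3A4 in potassium phosphate (200mM), substrate Luciferin-PPXE at 25uM, luminescent luciferin detection followed a 60-min RT NADPH reaction; data scaled to 57 uM ketoconazole.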

[16] = Confirmation and Secondary Assay for Modulators of Hemoglobin Beta Chain Splicing at IVS2 654 locus (AID 910); conditions: HeLa EGFP-654 splicing reporter, GFP fluorescence, 48 h; series mostly up to 38.3 µM;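 also: HeLa cells stably carrying EGFP split by mutant beta-globin IVS2-654 intron; % of control where 0% means no effect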
In short: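 Readout: per-well total peak green fluorescence (488 nm ex, 500–520 nm em) from objects 5–250 µm, reflecting correct splicing of an EGFP-654 reporter. Compounds were applied for 2 days at 37 °C to overnight-plated HeLa EGFP-654 cells; controls were DMSO and 500 nM IVS2-654 PNA.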

[17] = Confirmation and Secondary Assay for Modulators of Hemoglobin Beta Chain Splicing at IVS2 705 locus (AID 930); conditions: HeLa EGFP-705 splicing reporter, GFP fluorescence, 48 h; series mostly up to 38.3 µM;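 also: HeLa cells stably expressing the EGFP-705 splicing reporter; GFP fluorescence per well restored by corrected splicing of the IVS2-705 intron in EGFP; % of control where 0% means no effect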
In short: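 HeLa cells stably carrying EGFP interrupted by mutant beta-globin intron 2 (IVS2-705) treated 2 days at 37C with compound; 500 nM antisense PNA as control. Correct splicing read as total peak GFP intensity per well by laser-scanning cytometry.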

[18] = qHTS Assay for Identification of Small Molecule Agonists for Hypoxia Response Element Signaling Pathway (AID 914; active = well fitted activation curve with a large enough effect in the signal ratio, with a control signal flat, not every such curve was filed as active; the % refers to the signal ratio; also: % of control where 0% means no effect); conditions: ME-180 (cervical carcinoma) HRE-bla reporter, beta-lactamase ratio, CoCl2, 17 h; activation: stronger effect = higher value
In short: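 HRE-bla ME-180 cells with beta-lactamase reporter under hypoxia response element, compounds with EC50 CoCl2 for 17 hours at 37 C. CCF4 substrate, 460nm/530nm emission ratio gave %Activity; AC50 from titration series.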

[19] = measured here: cell count channel max response
[20] = measured here: lipid channel max response

Row | Structure (SMILES) | Potency [1] | activity change, negative = inhibition [2] | activity change, negative = inhibition [3] | activity, negative = inhibition [4] | Potency [5] | Potency [6] | outcome [7] | Potency [8] | activity change, negative = inhibition [9] | max response [9, 19] [%] | max response [9, 20] [%] | Potency [10] | Potency [11] | Potency [12] | Potency [13] | Potency [14] | Potency [15] | outcome [16] | outcome [17] | activation [18]
1 | COc1ccc(-n2c(=O)cnc3cnc(N4CCN(C)CC4)nc32)cc1 | > 11.4 µM (inactive) | -6.82% (inactive) | -9.46% (inactive) | 2.91% (inactive) | > 9.22 µM (inactive) | > 46 µM (inactive) | inactive | inactive | 2.82% (inactive) | 18.4 | 19.5 | inactive | inactive | inactive | – | – | – | – | – | –
2 | COc1ccc(CNc2cc(-c3cccc(C#N)c3)ncn2)c(OC)c1 | > 11.4 µM (inactive) | -14.7% (inactive) | – | -2.42% (inactive) | > 46 µM (inactive) | > 46 µM (inactive) | inactive | – | 7.91% (inactive) | 18.5 | 23.9 | inactive | inactive | inactive | – | – | – | – | – | –
3 | COc1ccc(CNc2ccnc(-c3ccccc3C(F)(F)F)n2)c(OC)c1 | > 11.4 µM (inactive) | -17.1% (inactive) | -5.1% (inactive) | 1.22% (inactive) | > 46 µM (inactive) | > 46 µM (inactive) | inactive | inactive | 6.23% (inactive) | 3.1 | 8.88 | – | 11.2 µM (active) | inactive | 15.8 µM (active) | 3.16 µM (active) | inactive | inactive | – | –
4 | CN(C)c1ncc2ncc(=O)n(C3CC3)c2n1 | > 11.4 µM (inactive) | 0.558% (inactive) | -1.2% (inactive) | -11.1% (inactive) | > 9.22 µM (inactive) | > 46 µM (inactive) | inactive | inactive | 7.21% (inactive) | 15.8 | 22.4 | inactive | inactive | inactive | – | – | – | – | – | –
5 | Cc1cnc(CNc2ncncc2-c2ccccc2C#N)cn1 | > 11.4 µM (inactive) | 8.99% (inactive) | -5.21% (inactive) | -4.72% (inactive) | > 46 µM (inactive) | > 46 µM (inactive) | inactive | inactive | 8.38% (inactive) | 14 | 24.3 | – | inactive | inactive | 0.251 µM (active) | – | inactive | inactive | inactive | –
6 | COc1ccccc1-c1nccc(NCc2cnc(C)cn2)n1 | > 11.4 µM (inactive) | 6.33% (inactive) | 2.9% (inactive) | 18.3% (inactive) | > 46 µM (inactive) | > 46 µM (inactive) | inactive | inactive | 11.7% (inactive) | 16.8 | 27.7 | – | inactive | inactive | 12.6 µM (active) | – | inactive | inactive | – | 3.22% (inactive)
